Measurements published in the antibiotic and cytotoxicity screens of Wong et al. (2023).
The whole screen tested about 39,000 compounds, of which about 3,300 (8.5%) were called active. Shown is part of a subset that was picked to be rich in actives.

test system: HepG2; assay: cytotoxicity call (relative viability < 0.9); conditions: 10 µM

| Compound | cytotoxicity call |
| --- | --- |
| C[C@@H]1CN([C@H](C)CO)C(=O)c2cc(NC(=O)C3CCCCC3)ccc2O[C@@H](C)CCCCO[C@H]1CN(C)C(=O)Nc1cccc2ccccc12 | inactive |
| O=C(C[C@H]1CC[C@@H]2[C@H](COC[C@H](O)CN2C(=O)C2CC2)O1)NCc1ccncc1 | inactive |
| C[C@H](CO)N1C[C@H](C)[C@@H](CN(C)S(C)(=O)=O)Oc2ccc(NC(=O)Cn3cnnn3)cc2C1=O | inactive |
| CC(=O)O[C@@H](C)C[N+](C)(C)C | inactive |
| COc1ccc([Si](C)(C)[C@@H]2[C@@H](CCOC(=O)NCCCCCC(=O)NO)O[C@]3(C(=O)N(Cc4ccccc4)c4ccc(I)cc43)[C@H]2C)cc1 | inactive |
| C[C@H]1CN([C@@H](C)CO)C(=O)c2cccc(NC(=O)C3CCOCC3)c2O[C@H]1CN(C)Cc1ccc(-c2ccccc2)cc1 | inactive |
| C[C@H](CO)N1C[C@H](C)[C@@H](CN(C)S(=O)(=O)c2ccc(F)cc2)OCCCC[C@H](C)Oc2ccc(NC(=O)Nc3ccc4c(c3)OCO4)cc2C1=O | inactive |
| C[C@H]1CN([C@@H](C)CO)C(=O)c2cccc(NC(=O)Nc3ccc4c(c3)OCO4)c2O[C@@H]1CN(C)Cc1ccc(Cl)c(Cl)c1 | inactive |
| C[C@@H](O)c1nnc(N)[nH]1 | inactive |
| C[C@H]1CN([C@@H](C)CO)C(=O)c2cc(NC(=O)Cc3ccccc3)ccc2O[C@@H]1CN(C)C(=O)Nc1ccc(C(F)(F)F)cc1 | inactive |
| C[C@@H]1CN([C@@H](C)CO)C(=O)c2cccc(NC(=O)c3nc4ccccc4s3)c2O[C@@H]1CN(C)Cc1ccc(C(=O)Nc2ccccc2N)cc1 | active |
| C[C@@H]1CN([C@@H](C)CO)C(=O)c2cccc(NS(=O)(=O)c3ccccc3)c2O[C@H]1CN(C)S(=O)(=O)c1cn(C)cn1 | inactive |
| CCC(=O)N[C@@H]1C=C[C@@H](CC(=O)OC)O[C@@H]1CO | inactive |
| C[C@@H]1CCCCO[C@H](CN(C)Cc2ccc(Cl)c(Cl)c2)[C@@H](C)CN([C@H](C)CO)C(=O)c2cc(NC(=O)Nc3ccc(F)cc3)ccc2O1 | active |
| C[C@@H]1CN([C@H](C)CO)C(=O)c2cc(NC(=O)Nc3ccc(C(F)(F)F)cc3)ccc2O[C@@H]1CN(C)CC1CCCCC1 | active |
| COc1ccc(NC(=O)N(C)C[C@H]2OCCCC[C@H](C)Oc3ccc(NC(=O)Nc4ccccc4)cc3C(=O)N([C@H](C)CO)C[C@@H]2C)cc1 | inactive |
| C[C@H]1CN([C@@H](C)CO)C(=O)Cc2cc(NC(=O)Cc3cn(C)c4ccccc34)ccc2O[C@H]1CN(C)C(=O)Nc1ccc(C(F)(F)F)cc1 | inactive |
| Cc1ccc(S(=O)(=O)N(C)C[C@@H]2Oc3c(NC(=O)Nc4cccc5ccccc45)cccc3C(=O)N([C@H](C)CO)C[C@H]2C)cc1 | inactive |
| CCOc1ccc(-n2c([C@@H](C)N(Cc3cccnc3)C(=O)Cc3ccc(OC(F)(F)F)cc3)nc3ncccc3c2=O)cc1 | inactive |
